Results on 40 compounds are retold here after PubChem BioAssay (NCATS).

SMILES strings stand for the structures. Calls of active or inactive are those of the source. The call rests on the fitted dose curve; in most records, active means well fitted activation curve with a large enough effect; inconclusive means small, poorly fitted or top-dose-only effect; inactive means no such curve, though single readings can be large or run the other way.

Parathyroid hormone/parathyroid hormone-related peptide receptor (Homo sapiens), sequence (Q03431 whole entry, looked up): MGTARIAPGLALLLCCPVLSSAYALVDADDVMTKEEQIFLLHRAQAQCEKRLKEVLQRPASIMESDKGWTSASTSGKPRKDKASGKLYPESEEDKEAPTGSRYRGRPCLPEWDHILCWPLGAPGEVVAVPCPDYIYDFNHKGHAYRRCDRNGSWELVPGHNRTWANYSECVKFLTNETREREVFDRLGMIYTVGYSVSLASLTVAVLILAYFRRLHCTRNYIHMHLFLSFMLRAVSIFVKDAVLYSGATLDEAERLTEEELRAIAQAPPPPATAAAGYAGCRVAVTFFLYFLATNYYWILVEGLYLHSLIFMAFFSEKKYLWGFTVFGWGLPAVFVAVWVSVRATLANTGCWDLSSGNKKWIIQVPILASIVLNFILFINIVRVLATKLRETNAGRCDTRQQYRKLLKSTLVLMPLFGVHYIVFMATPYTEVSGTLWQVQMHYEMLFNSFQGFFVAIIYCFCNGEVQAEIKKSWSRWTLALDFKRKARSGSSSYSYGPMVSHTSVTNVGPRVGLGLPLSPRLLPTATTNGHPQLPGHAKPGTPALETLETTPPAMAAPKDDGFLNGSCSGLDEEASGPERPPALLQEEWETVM

This experiment addresses Parathyroid hormone/parathyroid hormone-related peptide receptor (Homo sapiens) (UniProt Q03431). The experiment can be described thus: qHTS for PTHR1 Agonists: Optimization Screen against the NCGC LOPAC library (AID 1347079). Particulars: HEK293 GP2 PTHR1 GloSensor cAMP luminescence, 1 h; series mostly up to 57.1 µM. From the text:
The goal of the proposed studies is to discover new compounds that act as potent agonists on the parathyroid hormone receptor type-1 (PTHR1). The PTHR1 plays critical roles in maintaining blood calcium and phosphate levels, as well as in controlling bone remodeling. PTHR1 agonists could thus be useful for treating diseases such as hypoparathyroidism and osteoporosis. In the former disease, an agonist drug would help maintain normal blood calcium and phosphate levels under conditions of parathyroid hormone deficiency. In the latter disease, an agonist drug would stimulate new bone formation and thus reduce the risk of fracture, under conditions of bone fragility, as occurs in aging. We performed an optimization assay of the quantitative high-throughput screening (qHTS) for the parathyroid hormone receptor type-1 (PTHR1) against the NCGC LOPAC library collection of […] compounds using a unique HEK-293-derived cell line (GP2) that expresses the PTHR1 and a GloSensor cAMP reporter construct. Increase in signal (activation / agonist) is the desired outcome for compounds of interest. NIH Chemical Genomics Center [NCGC] NIH Molecular Libraries Probe Production Centers Network [MLPCN] MLPCN Grant: P01 DK011794 Assay Submitter (PI): Thomas Gardella PhD, Massachusetts General Hospital
Reagents / Controls: M-PTH (1-15) peptide hormone fragments was provided by the assay provider and was used as a control. Column 1 was treated with M-PTH titration (1:2 dilution) beginning with a final concentration of 10uM. Column 2 was treated with M-PTH final concentration of 10uM. Columns 3 and 4 were treated with DMSO only to assess background and noise signal. Assay Steps: Four microLiter of cells suspension was dispensed in a 1536-well assay plate at a final density of 3000 cells/well. The plates were incubated overnight, after which 4uL of 0.5mM of BloTium Luciferin plus 0.5mM IBMX was added. Next, the plate was incubated at 37C for 1hr before 23nL of compound (at various final concentrations from 40uM to 0.32uM) and control were added using a 1536-well array Kalypsys pin-tool. The treated plates were again incubated at 37C for another hour. Luminescence signal was obtained using the PerkinElmer ViewLux plate reader after 15min or room temperature incubation.
`NC(CCP(=O)(O)O)C(=O)O` (stereo not given): the call was inactive.
Turning to `CN1C2CCC1CC(OC(=O)c1cc(Cl)cc(Cl)c1)C2` (stereo not given), the result was inactive.
Regarding `CC(C)NC(C)Cc1ccc(I)cc1` (stereo not given), the outcome was inactive.
Take `CCCN(CCC)C1CCc2ccc(O)cc2C1` (stereo not given): the call was inactive.
Consider `O=C(Cc1ccc(Cl)c(Cl)c1)N1CCCCC1CN1CCCC1` (stereo not given), for which the outcome was inactive.
Regarding `CNCCc1ccc(O)c(O)c1`, the result was inactive.
Take `C[C@]12N[C@H](Cc3ccccc31)c1ccccc12`: the compound was called inactive.
In the case of `CCCN1CCC[C@H](c2cccc(O)c2)C1`, the call was inactive.
With `NC(=O)CN1CC(O)CC1=O` (stereo not given) the entry was “inactive”; with `CC[C@@]1(O)C(=O)OCc2c1cc1n(c2=O)Cc2cc3ccccc3nc2-1`, “inactive”.
For `NC(=NCCC[C@H](N)C(=O)O)N[N+](=O)[O-]`, the result was inactive.
For `NC(CP(=O)(O)O)C(=O)O` (stereo not given), the outcome was inactive.
Regarding `c1ccc2sc(C3(N4CCCCC4)CCCCC3)cc2c1`, the result was inactive.
Turning to `COc1cc(C(O)CN)ccc1O` (stereo not given), the result was inactive.
With `C#CCOC(=O)C1=CCCN(C)C1`, the outcome was inactive.
As to `CNCCc1c[nH]c2ccc(O)cc12`, the compound was called inactive.
For the compound `NC1CC1c1ccccc1` (stereo not given), the compound was called inactive.
With `O=C(O)[C@@H]1CCN1`, the call was inactive.
With `CS(=N)(=O)CC[C@H](N)C(=O)O` (stereo not given in full), the compound was called inactive.
For `Cc1c(C(=O)c2cccc3ccccc23)c2cccc3c2n1[C@H](CN1CCOCC1)CO3`, the call was inactive.
The same measure for `CC(=O)[C@H]1CCC2C3CC[C@H]4C[C@H](O)CC[C@]4(C)C3CC[C@@]21C` (stereo not given in full): “inactive”; for `COC(=O)[C@@H](N)CCCN=C(N)N[N+](=O)[O-]`: “inactive”; for `CC[C@@H](C(N)=O)N1CCCC1=O`: “inactive”.
In the case of `C[N+]1(C)C2CCC1CC(OC(=O)C(CO)c1ccccc1)C2` (stereo not given), the call was inactive.
The same measure for `O=C1CCCN1CC#CCN1CCCC1`: “inactive”; for `NC1CCc2cc(O)c(O)cc2C1` (stereo not given): “inactive”; for `S=C(NC1CCCCC1)N1CCC(c2cnc[nH]2)CC1`: “inactive”.
Regarding `CC(=O)NCCc1c[nH]c2ccccc12`, the call was inactive.
As to `CN[C@@H]1C[C@@H](c2ccc(Cl)c(Cl)c2)c2ccccc21`, the call was inactive.
As for `c1ccc(CCCN2CCN(CCOC(c3ccccc3)c3ccccc3)CC2)cc1`, the call was inactive.
As to `CCCN1CCO[C@@H]2c3cc(O)ccc3OC[C@H]21`, the result was inactive.
In the case of `C/C=C(/C)C(=O)O[C@H]1C(C)=C2[C@H]([C@@H]1OC(=O)CCCCCCC)[C@@](C)(OC(C)=O)C[C@H](OC(=O)CCC)[C@@]1(O)[C@H]2OC(=O)[C@@]1(C)O`, the compound was classed as inactive.
As to `NCCc1c[nH]c2ccc(O)cc12`, the call was inactive.
`O=C(O)CC[N+](=O)[O-]`: the compound was classed as inactive.
Take `Clc1cnc(Oc2ccc(Oc3ncc(Cl)cc3Cl)cc2)c(Cl)c1`: the result was inactive.
`CCCCc1ccc(C(=O)O)nc1`: the outcome was inactive.
With `O=C(O)Cc1cnc[nH]1`, the call was inactive.
With `O=C(N[C@H]1CN2CCC1CC2)c1ccc(Cl)cc1`, the call was inactive.
The same measure for `CCCN(CCC)[C@@H]1CCc2ccc(O)cc2C1`: “inactive”; for `C[C@]12CCC3C(CC[C@H]4C[C@H](O)CC[C@]34C)C1CC[C@@H]2C(=O)CO` (stereo not given in full): “inactive”.
